# Data reported in PubChem BioAssay.
# Assay: compound effects on differentiated 3T3-L1 adipocyte viability – cell-based, 3T3-L1 adipocytes, calcein-AM fluorescence, 48 h, basal, profiling panel (AID 1163); further: test concentration not given here
# Conditions: 3T3-L1 adipocytes viability, higher = more signal
row,SMILES,z-score
1,C=C(COC)/C(=C/C[C@@H](OC(C)=O)c1ccc(CO)o1)c1cnc2ccccc2c1,0.523
2,COc1ccc(C#Cc2ccc3c(c2)[C@]2(C(=O)N3)[C@H](c3ccccc3OCCO)N3[C@H](c4ccccc4)[C@H](c4ccccc4)OC(=O)[C@H]3[C@@H]2C(=O)O)cc1,0.143
3,COc1ccc([Si](C)(C)[C@@H]2[C@@H](CC(=O)N3Cc4ccccc4C[C@H]3CO)O[C@]3(C(=O)N(C)c4c(Br)cc(C)cc43)[C@H]2C)cc1,0.181
4,C=C(CCCC)C(=O)CC[C@@H](OC(=O)c1cccnc1)c1ccc(CO)o1,0.149
5,Cc1ccc(S[C@]2(C(=O)NCC(C)C)CC(=O)N(Cc3cc(C(F)(F)F)cc(C(F)(F)F)c3)[C@@H]2c2ccc(CO)cc2I)cc1,0.299
6,CO[C@H]1O[C@H](CO)[C@@H](OC(=O)Nc2ccc(Br)cc2)[C@H](OC(=O)c2cc3ccccc3[nH]2)[C@H]1OC(=O)c1cc2ccccc2[nH]1,0.266
7,CCc1oc(CC[C@@H](CO)NC(=O)NCCn2cc(C3(O)CCCCC3)nn2)c(C(=O)OC)c1C(=O)OC,-0.33
8,COc1ccc(C(=O)Nc2ccc(CN3C(=O)[C@@]4(O[C@@H](CCn5cc([C@H](O)c6ccccc6)nn5)[C@H]([Si](C)(C)c5ccc(OC)cc5)[C@H]4C)c4ccccc43)cc2)cc1,-0.196
9,Cc1ccc(C(C)CC(O)C2C=CC3C(=O)N(c4ccccc4)C(=O)C3N2Nc2ccc([N+](=O)[O-])cc2)o1 (stereo unspecified),0.0852
10,COCCCNC(=O)[C@@]1(Cc2ccccc2N=[N+]=[N-])N=C(c2ccc(OCCCO)cc2)O[C@H]1c1ccccc1N=[N+]=[N-],0.954
11,COCCOC(=O)N1C(=O)[C@@]2(c3cc(C#Cc4ccc(OC)cc4)ccc31)[C@H](c1ccccc1OCCO)N1[C@H](c3ccccc3)[C@H](c3ccccc3)OC(=O)[C@H]1[C@@H]2C(=O)N1CCN(c2ncccn2)CC1,-0.226
12,COc1cc2c(cc1OC)CN(C(=O)[C@H]1[C@@H]3C(=O)O[C@@H](c4ccccc4)[C@@H](c4ccccc4)N3[C@@H](c3ccc(O)cc3)[C@]13C(=O)Nc1ccc(C#CC4=CCCCC4)cc13)CC2,0.474
13,CCCCc1cn(C[C@H](Cc2ccccc2)NC(=O)N[C@H](CO)CCc2oc(C(C)=O)c(C(=O)OC)c2C(=O)OC)nn1,0.813
14,CN(C)C(=O)[C@]1(Cc2ccccc2N=[N+]=[N-])N=C(c2ccc(OCCCO)cc2)O[C@@H]1c1ccccc1,-0.958
15,C=CCNC(=O)[C@@H]1[C@H]2C(=O)O[C@H](c3ccccc3)[C@H](c3ccccc3)N2[C@H](c2ccc(OCCO)cc2)[C@@]12C(=O)Nc1ccc(C#CCCO)cc12,0.422
16,[N-]=[N+]=NCc1ccccc1C[C@]1(C(=O)N2CCOCC2)N=C(c2ccc(OCCCO)cc2)O[C@H]1c1ccccc1N=[N+]=[N-],1.97
17,C=CCNC(=O)[C@H]1[C@@H]2C(=O)O[C@@H](c3ccccc3)[C@@H](c3ccccc3)N2[C@@H](c2ccc(OCCO)cc2)[C@]12C(=O)Nc1ccc(C#CC3=CCCCC3)cc12,1.66
18,COC(=O)[C@@]1(Cc2ccc(OC)cc2)[C@H]2c3cc(C(=O)N4CCCC4)n(Cc4ccccc4)c3C[C@H]2CN1C(=O)c1ccccc1,0.39

row,SMILES,z-score
1,CCCC[C@@H]1C[C@H]1[C@@H](NC(=O)c1ccco1)c1ccc(C(=O)OC)cc1,-1.16
2,C=CCOC(=O)[C@H]1[C@@H]2C(=O)O[C@@H](c3ccccc3)[C@@H](c3ccccc3)N2[C@@H](c2ccc(OCCOC(=O)[C@H]3C[C@H]4C(=O)N[C@@H](CC(C)C)C(=O)N4[C@H]3c3ccc(O)cc3)cc2)[C@]12C(=O)Nc1ccc(I)cc12,-0.212
3,COC(=O)c1c(CC[C@@H](CO)NC(=O)N[C@@H](C)Cn2cc(C3(O)CCCCC3)nn2)oc(C(C)=O)c1C(=O)OC,0.93
4,CC(C)N1C(=O)[C@@]2(Cc3ccccc31)c1ccccc1C(=O)N(C1CCCCC1)[C@H]2c1ccc(CO)cc1,0.0621
5,CN(C)CCCNC(=O)[C@@]1(c2ccc([N+](=O)[O-])cc2)CC(=O)N(C2CCCCC2)[C@@H]1c1ccc(CO)cc1I,0.184
6,CCOC(=O)C[C@H]1[C@H](OC(=O)c2ccc(C(=O)c3ccccc3)cc2)[C@@H](NC(=O)c2ccc(-c3ccccc3)cc2)c2cc(OCCCO)ccc2N1C(=O)c1ccccc1,0.734
7,C=CCNC(=O)[C@@H]1[C@H]2C(=O)O[C@H](c3ccccc3)[C@H](c3ccccc3)N2[C@H](c2ccc(OCCO)cc2)[C@@]12C(=O)Nc1ccc(C#Cc3ccc(OC)cc3)cc12,1.82
8,O=C1O[C@H](c2ccccc2)[C@H](c2ccccc2)N2[C@H]1[C@@H](C(=O)N1CCN(c3ncccn3)CC1)[C@]1(C(=O)Nc3ccc(C#CC4=CCCCC4)cc31)[C@H]2c1ccc(O)cc1,0.301
9,O=C1OCCC/C=C\[C@H]2OC34C=CCN(c5ccc6ccccc6c5)C(=O)[C@H]3N(CCCCCCO)C(=O)[C@@H]4C12 (stereo partly specified),0.817
10,C#CCN(CC=C(C)C)[C@H](CO)c1ccccc1,1.37
11,C=C(CCCC)C(=O)CC[C@H](OC(C)=O)c1cccc(OCCO)c1,1.62
12,COCCOC(=O)N1C(=O)[C@@]2(c3cc(C#Cc4ccc(OC)cc4)ccc31)[C@H](C(N)=O)[C@H]1C(=O)O[C@H](c3ccccc3)[C@H](c3ccccc3)N1[C@@H]2c1ccccc1OCCO,1.18
13,COc1ccc(C(=O)Nc2cccc(CN3C(=O)[C@]4(O[C@H](CCO)[C@@H]([Si](C)(C)c5ccc(OC)cc5)[C@@H]4C)c4ccccc43)c2)cc1,-0.564
14,Cc1ccc(S[C@]2(C(=O)NCC(F)(F)F)CC(=O)N(C(C)C)[C@@H]2c2ccc(CO)cc2I)cc1,0.837
15,COC(=O)[C@@]1(Cc2ccc(OC)cc2)[C@H]2c3cc(C(=O)N(C)C)n(CCN4CNCC4=O)c3C[C@H]2CN1C(=O)c1ccccc1,-0.261
16,COCCOC(=O)N1C(=O)[C@@]2(c3cc(C#CCNC(N)=O)ccc31)[C@H](C(=O)NC[C@H](O)c1ccccc1)[C@H]1C(=O)O[C@H](c3ccccc3)[C@H](c3ccccc3)N1[C@@H]2c1ccccc1OCCO,0.504
17,CC(C)(C)OC(=O)CC[C@]1(C(=O)O)N=C(c2ccc(OCCCO)cc2)O[C@H]1c1ccccc1N=[N+]=[N-],-0.598
18,O=C1C2C=CC(C(O)C(c3ccccc3)c3ccccc3)N(n3cnnc3)C2C(=O)N1Cc1ccccc1 (stereo unspecified),0.0304
